Screening results: PubChem, National Center for Advancing Translational Sciences (NCATS)
GCN5L2 inh: GCN5L2 (KAT2A) acetyltransferase inhibition; Q92830; Potency, µM (series often up to 58.9 µM), most hits filed as inhibitors; GCN5L2 HAT assay, ThioGlo1 CoA-SH fluorescence; AID 504327; 390,000 tested, 0.21% active
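Fluorescence readout, Ex340nm/Em540nm: ThioGlo1 (50uM final) reacts with free CoA thiol released as 20nM GCN5L2 acetylates H3(1-25) peptide (75uM) using acetyl-CoA (70uM). Compound and enzyme sat 15 min beforehand; 20 min room-temperature reaction.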
PLK1 PBD inh: inhibitors of human PLK1 polo-box domain binding. AID 720504. Plk1 PBD binding of FITC phosphopeptide, fluorescence polarization. 360,000 tested, 2.8% active. Potency, µM, actives largely listed as inhibitors; note: series mostly up to about 57 µM; nearly all actives have a fitted effect of over 65% in size
DT40 TDP1 no CPT: qHTS for Inhibitors of human tyrosyl-DNA phosphodiesterase 1 (TDP1): qHTS in cells in absence of CPT | DT40 Tdp1-/- hTDP1 cells, no CPT, ATP luminescence, 48 h | 420,000 tested, 15% active | Potency, µM (top dose mostly 46.2 µM), most hits filed as inhibitors; note: nearly all actives have a fitted effect of over 55% in size
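Compound effects on proliferation are scored in DT40 Tdp1-/-;hTDP1 cells in the absence of CPT. ATP levels (CellTiter-Glo luminescence) are recorded after a ≥48 hr, 37 °C incubation.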
TDP1 block: inhibitors of human tyrosyl-DNA phosphodiesterase TDP1; Q9NUW8; Potency, µM (titrated, usually from 130 µM), usual class: inhibitors; recombinant TDP1, AlphaScreen DNA substrate cleavage; 350,000 tested, 0.28% active; note: nearly all actives have a fitted effect of over 40% in size
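Enzyme-compound mixtures sat 15 min at room temperature, followed by a 5 min reaction with 15 nM final substrate and 10 min with AlphaScreen beads. Recombinant human Tdp1 was used at 1 nM final.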
DT40 TDP1 CPT: growth inhibition of DT40 Tdp1-/-;hTDP1 cells with camptothecin (screen for TDP1 inhibitors); Potency, µM (doses to about 46.2 µM), hits mostly inhibitors; 420,000 tested, 12% active; chicken DT40 Tdp1-/-;hTDP1 cells + 20 nM CPT, ATP luminescence, 48 h; note: nearly all actives have a fitted effect of over 55% in size
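Chicken DT40 Tdp1-/- cells complemented with human TDP1, 400 cells/well, exposed to compounds plus 20 nM camptothecin for at least 48 h at 37 C; viability read as ATP content by CellTiter-Glo luminescence.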
VDR inh: inhibitors of human vitamin D receptor; P11473; VDR-SRC2-3 peptide fluorescence polarization, 2 h; 400,000 tested, 0.93% active; Potency, µM, usual class: inhibitors; AID 504847
Target sequence (P11473 whole entry, looked up): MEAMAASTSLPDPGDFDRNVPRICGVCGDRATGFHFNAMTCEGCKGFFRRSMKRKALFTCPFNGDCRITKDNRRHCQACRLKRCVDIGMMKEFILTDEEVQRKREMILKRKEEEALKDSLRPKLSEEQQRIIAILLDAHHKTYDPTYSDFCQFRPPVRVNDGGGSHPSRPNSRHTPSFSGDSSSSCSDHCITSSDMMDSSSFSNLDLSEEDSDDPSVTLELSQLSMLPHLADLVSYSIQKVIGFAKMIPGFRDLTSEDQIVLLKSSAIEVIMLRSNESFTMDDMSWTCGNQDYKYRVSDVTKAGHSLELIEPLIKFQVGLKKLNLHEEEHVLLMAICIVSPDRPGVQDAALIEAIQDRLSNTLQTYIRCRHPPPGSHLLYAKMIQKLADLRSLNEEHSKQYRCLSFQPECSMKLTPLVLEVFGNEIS
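Signal is fluorescence polarization, reporting how far test compounds block the interaction of VDR with the SRC2-3 coregulator peptide after a 2 h room-temperature incubation.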
A number is an active result; . = inactive; ? = inconclusive; / = not tested or not shown; [ ] = dose if it differs, or a comment. Sampled rows, rich in hits. Any-hit rate of the full collection: about 18%. Calls come from the whole dose curve; as a rule, active = well fitted curve in the direction sought with a large enough effect; inconclusive = small, poorly fitted or top-dose-only effect, or another doubt; inactive = no such curve, though single readings can be large; an effect the other way counts as inactive or inconclusive.

SMILES	GCN5L2 inh	PLK1 PBD inh	DT40 TDP1 no CPT	TDP1 block	DT40 TDP1 CPT	VDR inh
Cc1cccc(C)c1OCC(=O)N1CC2(C)CC1CC(C)(C)C2 (centres undefined)	.	.	14.1µM	.	?	.
N=c1c(S(=O)(=O)c2ccccc2)cc2c(=O)n3ccccc3nc2n1CC1CCCO1 (centres undefined)	.	.	?	.	?	.
COc1cc(-c2nc3cnccn3c2Nc2ccc3c(c2)OCCO3)ccc1O	.	.	?	.	?	.
CCOn1c(=O)c(-c2ccc(Br)cc2)[n+]([O-])c2ccccc21	.	.	.	/	.	.
CC(O)[C@@H]1NC(=O)[C@H](Cc2ccccc2)NC(=O)[C@H](C(C)O)NC(=O)[C@H](CCCCN)NC(=O)[C@H](Cc2c[nH]c3ccccc23)NC(=O)[C@H](Cc2ccccc2)NC(=O)[C@H](Cc2ccccc2)NC(=O)[C@H](CC(N)=O)NC(=O)[C@H](CCCCN)NC(=O)[C@@H](NC(=O)CNC(=O)[C@H](C)N)CSSC[C@@H](C(=O)O)NC(=O)[C@H](CO)NC1=O (some centres undefined)	/	/	.	/	.	/
CCC1CCCCN1c1cc(C)nc2cc(-c3cccc(C)c3)nn12 (centres undefined)	.	.	13µM	.	?	.
Cc1ccc2nc(-c3ccncc3)cc(-c3ccccc3)c2c1	.	.	?	.	?	.
CC1(OC(=O)C2CCCC2)C(=O)C=C2C=C(c3ccsc3)N(CCN3CCOCC3)C=C2C1=O (centres undefined)	.	/	/	.[21 µM]	/	/
Cc1cccc(CNc2cc(-c3c(C)noc3C)ncn2)c1	.	/	?	/	?	.
CCCc1cc(=O)n2[nH]c(-c3ccc(Cl)cc3)cc2n1	.	.	?	.	.	.
CCCN(CCC)C(=O)Cn1c(=O)n(Cc2ccc(C(=O)NCCc3ccc(Cl)cc3)cc2)c(=O)c2ccccc21	.	/	?	.	?	.
O=C1NC(=O)C(=C2CCOC2=O)N1	/	.	.	/	.	/
O=C(CCn1c(=O)c2cccn2c2cccnc21)NCc1ccc(Cl)cc1	.	/	?	.	.	.
Oc1c(N=Nc2ccc(F)cc2)ccc2ccccc12	.	9.5µM	15µM	/	9.2µM	?
Cc1ccc(C)n1-c1sc2c(c1C(=O)O)CCCC2	?	17µM	?	/	?	.
O=C(Cn1ccc(=O)[nH]c1=O)Nc1ccc(O)c([N+](=O)[O-])c1	/	.	.	/	.	.
CCOC(=O)N1CCN(C(=O)CNC(=O)c2nn(-c3ccc(OC)c(Cl)c3)c(=O)c3ccccc23)CC1	.	.	9.2µM	.	?	.
Fc1ccc2nc(Nc3nc4c(F)cc(F)cc4s3)sc2c1	.	.	15µM	.	16µM	.
COc1ccc(-c2nc(CC(=O)O)cs2)cc1OC	.	/	/	.	/	/
CCOC(=O)c1c(C)nc2c(c1C)/C(=N/O)CC(C)(C)C2	.	.	23µM	.	?	.
CCOC(=O)CC(NC(=O)c1cc2cc(Br)cc(OC)c2oc1=O)c1ccc(OC)cc1 (centres undefined)	.	/	/	.	/	.
Cc1noc(C)c1-c1nccc(NC2CC2)n1	?	/	.	/	.	50.1µM
Cn1nc(CC(=O)NCc2ccc(C(F)(F)F)cc2)c2ccccc2c1=O	.	.	10µM	.	29µM	.
CC(=O)Nc1ccc(S(=O)(=O)N2CCN(c3cc(C)ccc3C)CC2)cc1	.	.	?	.	16µM	.
Cc1cccc(-c2cc(=O)c3cc(Br)ccc3o2)c1	.	/	.	.	.	.
SMILES	GCN5L2 inh	PLK1 PBD inh	DT40 TDP1 no CPT	TDP1 block	DT40 TDP1 CPT	VDR inh
CCOC(=O)Cn1cc(/C=C/[N+](=O)[O-])c2ccccc21	.	?	23.1µM	.	14.6µM	?
Cc1ccc(-c2nnc(Nc3ccc(O)cc3)c3ccccc23)cc1S(=O)(=O)NC(C)(C)CO	.	/	8.2µM	/	16.4µM	.
O=C(CSc1cn(CCNC(=O)c2ccccc2)c2ccccc12)NCc1ccco1	.	.	?	.	26µM	.
CC1(C(=O)NCc2ccccc2)CSCC(=O)N1Cc1cccc(C(F)(F)F)c1 (centres undefined)	/	.	?	/	18.4µM	/
COc1cc(/C=C2/C(=O)ON=C2c2ccccc2)ccc1O	.	?	18µM	.	23µM	50µM
CN(C(=O)CSc1nc2ccc(Cl)cc2[nH]1)C1CCS(=O)(=O)C1 (centres undefined)	.	.	.	.	.	.
COC(=O)c1ccc(Nc2ncnc3c2cnn3-c2ccccc2)cc1	.	/	.	.	.	.
CCOc1cccc2sc(N(Cc3cccnc3)C(=O)c3ccc(C#N)cc3)nc12	.	/	23µM	.	18µM	.
COc1ccc(C(=O)NCCn2cc(SCc3cc(C)ccc3C)c3ccccc32)cc1	.	/	?	.	13µM	.
CC(C)NC(=O)CSc1nccc(-c2cccs2)n1	.	.	.	.	.	.
Cc1cc2nc(-c3cccc(NC(=O)CSc4ccc(Cl)cc4)c3)oc2cc1C	.	/	?	.	16.4µM	.
O=C1NC[C@@H](c2ccccc2)OC(=O)[C@@H](Cc2ccc(F)cc2)CC/C=C/C[C@@H]1CC(=O)N(CCO)Cc1ccccc1	.	.	14.6µM	.	16.4µM	.
Nc1c(C=C2C=CC(=O)C=C2)c(=O)nc2snc(SCc3ccccc3)n12	.	21µM	.	.	.	.
CCC(C)(C)OC	/	/	/	.	/	/
CC1CCN(S(=O)(=O)c2ccc3c(c2)C(=NO)c2cc(S(=O)(=O)N4CCC(C)CC4)ccc2-3)CC1	.	.	0.73µM	.	0.65µM	.
CCC(=O)N1CCc2cc(Br)cc(S(=O)(=O)CCC(=O)N3CCN(c4ccc(OC)cc4)CC3)c21	.	/	.	.	.	.
Cc1ccc(C(=O)NCCN2C3=NC[C@H](Cc4ccc(O)cc4)N3C[C@H]2Cc2ccc(O)cc2)cc1Br	.	.	16.4µM	/	?	.
Cc1c(OC(C)C(=O)N2C[C@H]3C[C@@H](C2)c2cccc(=O)n2C3)ccc2c3c(c(=O)oc12)CCC3 (some centres undefined)	.	.	.	/	?	.
Cc1cc2cc(C(c3nnnn3Cc3ccco3)N3CCc4ccccc4C3)c(=O)[nH]c2cc1C (centres undefined)	.	.	23.1µM	.	?	.
O=C1CC(=O)OC(c2ccc([N+](=O)[O-])cc2)O1	/	6µM	2.3µM	/	3.3µM	/
CC(C)CN(C(=O)CSc1nnc2ccccn12)C1CCS(=O)(=O)C1 (centres undefined)	.	.	.	.	.	.
